According to ChEMBL document CHEMBL4888484, “Replenishing the malaria drug discovery pipeline: Screening and hit evaluation of the MMV Hit Generation Library 1 (HGL1) against asexual blood stage Plasmodium falciparum ,using a nano luciferase reporter read-out” (2022):
In all, about 4,800 compounds went through this assay and about 410 (8.5%) showed an effect of 50% or more. The sample holds strong results, similar compounds and a random draw of the others, so the mix is not that of the screen.

Tested on: Plasmodium falciparum
Test: Confirmatory screen in NF54 pLDH assay, in single point, at 2uM, 72h
Assay type: functional, Erythrocyte
Settings: timepoint 72 hour

| SMILES | % Inhibition [%] |
| --- | --- |
| CC(C#N)CNCCC(C)c1ccccc1 (stereo not drawn) | 8 |
| COc1ccccc1CNCCNC(=O)c1ccncc1 | 9 |
| Cc1cc(C(=O)NCc2nc3ccccc3s2)c(C)o1 | 7 |
| COc1ccc(-c2cc3ncc(C(=O)c4cc(Cl)ccc4O)cn3n2)cc1 | 78 |
| Cc1nc(CNS(=O)(=O)Cc2ccc(F)c(Cl)c2)sc1C | 3 |
| O=C(Nc1cccc2cccnc12)c1cncc(Br)c1 | -8 |
| C[C@H]1CCCN(S(=O)(=O)NCC(=O)Nc2ccccn2)C1 | -14 |
| CCOc1c(CNC(C)(C)CC(C)(C)C)cccc1OC | 5 |
| O=C(c1ccc2c(c1)OCO2)N1CCn2c1nc1ccccc12 | 3 |
| CN(C)c1ccc(NN=C2N=NN=N2)cc1 | 3 |
| Cc1ccc2nc(-c3cccc(NC(=O)c4ccc5c(c4)OCO5)c3)oc2c1 | -7 |
| Cn1cc(-c2ccc(Cl)cc2)c2ncn(CC(=O)Nc3cccc(Cl)c3)c(=O)c21 | -1 |
| Cc1nn(C(C)(C)C)c2nc(C3CC3)cc(C(=O)N(C)c3ccccc3)c12 | 87 |
| Cc1onc(N)c1S(=O)(=O)Nc1ccncc1 | -2 |
| O=C(O)C[C@H](NC(=O)c1cscn1)c1ccc(Cl)s1 | -23 |
| CC(C)N1CCN(C(=O)CN2N=C(c3nc(-c4ccccc4)no3)CCC2=O)CC1 | 2 |
| Cc1cc(C)c(C(=O)Cn2nc3ccc(-c4ccc(Cl)cc4)nn3c2=O)c(C)c1 | 10 |

| SMILES | % Inhibition [%] |
| --- | --- |
| Cc1cc(CS(=O)(=O)NCCOc2ccc(Cl)cc2)on1 | 2 |
| O=C(COc1ccc(Cl)cc1)N[C@H](CO)CC1CCCC1 | 4 |
| O=C(NCC1CCCCC1O)c1cnn2ccncc12 (stereo not drawn) | -5 |
| O=C(O)c1cc(C=Cc2ccc3ncccc3c2)ncn1 | 11 |
| Cc1c(-c2nn(-c3nc(C4CC4)cc(C(F)(F)F)n3)c(-c3cnn(C)c3C)c2Cl)cnn1C | 14 |
| COc1ccc(NC(=O)[C@@H](C)C2CCOCC2)cc1 | -5 |
| Cc1ccc(CC[C@H]2Nc3ccccc3C(c3ccccc3)(c3ccccc3)O2)o1 | 66 |
| CNCC(=O)Nc1ccccc1C(F)(F)F | -9 |
| c1coc(CNc2nc(Nc3cccc4ccccc34)nc3ccccc23)c1 | 50 |
| O=C1c2ccccc2C(=O)N1Cc1cnn(CC(F)F)c1 | 12 |
| COc1ccc([C@H](NC(=O)CCc2ccccc2)c2c(O)ccc3ccccc23)cc1 | -6 |
| N[C@H]1C[C@H](c2cc(NCCCc3cccnc3)nc(C3CC3)n2)C1 | 77 |
| COc1cccc(C(=O)C[n+]2cc(-c3ccc(Br)cc3)n(C)c2N)c1 | 4 |
| Cc1ccc2c(c1)CCCN2S(=O)(=O)c1ccc2ccccc2c1 | -7 |
| CC(O)CC(C)(C)CNC1CCCc2occc21 (stereo not drawn) | -9 |
| N=C1CCCN1c1c(Cl)cccc1Cl | 5 |
